Reference: ChEMBL document CHEMBL2218924, “A broad activity screen in support of a chemogenomic map for kinase signalling research and drug discovery” (Biochem J, 2013)

Experiments:
[1] = biological target: T1, Serine/threonine-protein kinase TBK1 (Homo sapiens) (UniProt Q9UHD2); details: at 10 µM
T1 sequence (whole entry): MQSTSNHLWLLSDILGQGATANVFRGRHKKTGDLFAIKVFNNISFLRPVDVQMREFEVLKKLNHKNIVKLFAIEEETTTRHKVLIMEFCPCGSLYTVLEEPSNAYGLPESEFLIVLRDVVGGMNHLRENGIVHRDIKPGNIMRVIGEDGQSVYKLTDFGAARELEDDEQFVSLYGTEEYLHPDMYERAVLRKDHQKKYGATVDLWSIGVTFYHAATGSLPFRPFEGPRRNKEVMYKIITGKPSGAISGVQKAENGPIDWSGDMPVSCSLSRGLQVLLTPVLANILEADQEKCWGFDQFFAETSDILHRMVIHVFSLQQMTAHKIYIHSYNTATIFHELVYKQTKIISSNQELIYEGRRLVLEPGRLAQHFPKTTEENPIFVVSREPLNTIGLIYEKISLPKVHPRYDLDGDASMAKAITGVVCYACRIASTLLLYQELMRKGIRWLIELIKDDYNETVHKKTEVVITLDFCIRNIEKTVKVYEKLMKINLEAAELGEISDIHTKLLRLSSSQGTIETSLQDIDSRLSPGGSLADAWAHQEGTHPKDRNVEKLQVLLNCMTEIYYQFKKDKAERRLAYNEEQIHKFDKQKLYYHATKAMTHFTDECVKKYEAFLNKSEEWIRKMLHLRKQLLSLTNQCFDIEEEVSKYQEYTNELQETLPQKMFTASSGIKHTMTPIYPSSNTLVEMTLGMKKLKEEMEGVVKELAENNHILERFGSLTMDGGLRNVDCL

[2] = biological target: T2, TGF-beta receptor type-1 (Homo sapiens) (UniProt P36897); details: at 1 µM
T2 sequence (whole entry): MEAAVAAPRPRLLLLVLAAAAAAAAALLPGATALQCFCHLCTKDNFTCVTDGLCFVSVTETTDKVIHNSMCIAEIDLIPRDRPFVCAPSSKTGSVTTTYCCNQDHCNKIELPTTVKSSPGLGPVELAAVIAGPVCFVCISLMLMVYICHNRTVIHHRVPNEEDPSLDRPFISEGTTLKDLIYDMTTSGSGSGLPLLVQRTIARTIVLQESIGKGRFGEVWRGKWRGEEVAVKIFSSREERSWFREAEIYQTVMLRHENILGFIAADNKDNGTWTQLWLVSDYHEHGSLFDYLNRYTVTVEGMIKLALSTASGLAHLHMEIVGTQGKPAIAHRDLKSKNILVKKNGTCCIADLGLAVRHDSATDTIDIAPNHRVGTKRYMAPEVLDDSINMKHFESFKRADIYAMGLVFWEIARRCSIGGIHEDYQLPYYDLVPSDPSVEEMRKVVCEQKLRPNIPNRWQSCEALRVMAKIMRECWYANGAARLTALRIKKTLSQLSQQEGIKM

[3] = biological target: T2, TGF-beta receptor type-1 (Homo sapiens); details: at 10 µM
[4] = biological target: Interleukin-1 receptor-associated kinase 1 (Homo sapiens) (UniProt P51617); details: at 1 µM
Sequence of Interleukin-1 receptor-associated kinase 1 (Homo sapiens) (P51617 whole entry, looked up): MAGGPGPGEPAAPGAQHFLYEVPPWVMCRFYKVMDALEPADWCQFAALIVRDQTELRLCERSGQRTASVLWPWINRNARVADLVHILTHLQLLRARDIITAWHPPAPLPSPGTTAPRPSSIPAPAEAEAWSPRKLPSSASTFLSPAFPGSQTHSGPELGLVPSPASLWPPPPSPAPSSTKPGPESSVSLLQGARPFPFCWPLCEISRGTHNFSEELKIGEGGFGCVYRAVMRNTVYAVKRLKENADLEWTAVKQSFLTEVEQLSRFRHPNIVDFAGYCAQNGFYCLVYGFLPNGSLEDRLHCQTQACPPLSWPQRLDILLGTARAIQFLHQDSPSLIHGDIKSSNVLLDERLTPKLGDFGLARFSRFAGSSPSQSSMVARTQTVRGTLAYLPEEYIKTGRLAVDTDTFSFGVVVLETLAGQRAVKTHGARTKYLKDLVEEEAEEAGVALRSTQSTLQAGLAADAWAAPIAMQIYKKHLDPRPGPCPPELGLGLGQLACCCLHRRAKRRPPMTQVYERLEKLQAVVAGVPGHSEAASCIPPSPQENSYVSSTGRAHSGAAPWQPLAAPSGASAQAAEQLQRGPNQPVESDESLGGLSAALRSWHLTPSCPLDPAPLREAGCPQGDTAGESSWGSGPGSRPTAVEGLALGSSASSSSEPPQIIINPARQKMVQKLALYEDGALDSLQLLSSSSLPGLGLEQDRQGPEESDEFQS

[5] = biological target: Interleukin-1 receptor-associated kinase 1 (Homo sapiens) (UniProt P51617); details: at 10 µM
[6] = biological target: Insulin receptor-related protein (Homo sapiens) (UniProt P14616); details: at 1 µM
Sequence of Insulin receptor-related protein (Homo sapiens) (P14616 27-742 limits assumed): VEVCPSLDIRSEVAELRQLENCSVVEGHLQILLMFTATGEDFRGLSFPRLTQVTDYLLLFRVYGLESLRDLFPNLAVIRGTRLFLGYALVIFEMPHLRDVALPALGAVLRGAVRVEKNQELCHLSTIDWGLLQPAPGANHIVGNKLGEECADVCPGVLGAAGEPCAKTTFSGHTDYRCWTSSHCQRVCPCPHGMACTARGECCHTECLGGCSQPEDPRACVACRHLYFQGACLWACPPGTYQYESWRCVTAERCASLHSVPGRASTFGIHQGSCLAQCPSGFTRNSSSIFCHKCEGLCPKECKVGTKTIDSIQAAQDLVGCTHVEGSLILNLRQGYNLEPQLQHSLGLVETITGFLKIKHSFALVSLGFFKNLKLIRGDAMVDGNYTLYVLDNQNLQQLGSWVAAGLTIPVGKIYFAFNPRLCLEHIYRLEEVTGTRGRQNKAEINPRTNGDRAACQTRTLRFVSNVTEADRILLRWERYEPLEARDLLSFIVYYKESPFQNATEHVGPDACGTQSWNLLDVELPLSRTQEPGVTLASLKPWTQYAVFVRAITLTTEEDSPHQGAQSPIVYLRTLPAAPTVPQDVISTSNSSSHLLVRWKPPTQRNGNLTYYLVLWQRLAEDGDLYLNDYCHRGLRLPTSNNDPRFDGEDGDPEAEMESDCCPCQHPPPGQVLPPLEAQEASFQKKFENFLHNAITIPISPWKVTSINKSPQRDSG
Sequence of Insulin receptor-related protein (Homo sapiens) (P14616 747-1297 limits assumed): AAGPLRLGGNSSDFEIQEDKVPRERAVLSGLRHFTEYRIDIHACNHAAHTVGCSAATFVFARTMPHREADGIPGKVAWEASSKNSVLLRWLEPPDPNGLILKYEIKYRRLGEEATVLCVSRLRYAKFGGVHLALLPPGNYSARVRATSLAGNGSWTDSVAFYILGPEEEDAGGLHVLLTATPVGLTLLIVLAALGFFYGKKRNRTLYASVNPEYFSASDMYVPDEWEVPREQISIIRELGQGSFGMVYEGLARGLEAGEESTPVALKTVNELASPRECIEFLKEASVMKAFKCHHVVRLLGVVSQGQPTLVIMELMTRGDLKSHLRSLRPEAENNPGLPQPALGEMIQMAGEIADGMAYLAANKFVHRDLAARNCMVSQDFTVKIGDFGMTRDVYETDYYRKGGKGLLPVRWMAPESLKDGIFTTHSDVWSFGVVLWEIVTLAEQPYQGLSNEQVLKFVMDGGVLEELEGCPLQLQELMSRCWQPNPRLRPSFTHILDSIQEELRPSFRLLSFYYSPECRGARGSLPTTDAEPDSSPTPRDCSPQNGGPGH

[7] = biological target: Insulin receptor-related protein (Homo sapiens) (UniProt P14616); details: at 10 µM
[8] = biological target: Insulin-like growth factor 1 receptor (Homo sapiens) (UniProt P08069); details: at 1 µM
Sequence of Insulin-like growth factor 1 receptor (Homo sapiens) (P08069 31-736 limits assumed): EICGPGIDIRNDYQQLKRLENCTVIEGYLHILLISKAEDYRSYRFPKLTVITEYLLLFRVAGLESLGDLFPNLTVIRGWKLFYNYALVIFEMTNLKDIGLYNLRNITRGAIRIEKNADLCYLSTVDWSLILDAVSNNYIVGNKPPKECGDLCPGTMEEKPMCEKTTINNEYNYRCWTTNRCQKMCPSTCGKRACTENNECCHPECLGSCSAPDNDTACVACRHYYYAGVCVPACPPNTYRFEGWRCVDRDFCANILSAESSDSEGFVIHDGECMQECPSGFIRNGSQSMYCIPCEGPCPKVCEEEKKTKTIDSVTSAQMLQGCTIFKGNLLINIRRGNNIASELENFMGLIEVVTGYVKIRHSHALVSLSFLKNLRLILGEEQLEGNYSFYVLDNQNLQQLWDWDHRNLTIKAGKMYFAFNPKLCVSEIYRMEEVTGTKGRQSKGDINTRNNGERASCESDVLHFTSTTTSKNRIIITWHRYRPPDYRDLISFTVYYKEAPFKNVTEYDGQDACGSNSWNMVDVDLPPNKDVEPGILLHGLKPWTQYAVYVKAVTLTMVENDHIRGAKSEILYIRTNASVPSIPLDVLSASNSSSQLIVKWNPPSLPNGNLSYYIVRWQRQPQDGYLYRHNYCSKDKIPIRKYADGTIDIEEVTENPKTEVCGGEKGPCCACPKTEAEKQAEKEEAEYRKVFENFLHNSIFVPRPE
Sequence of Insulin-like growth factor 1 receptor (Homo sapiens) (P08069 741-1367 limits assumed): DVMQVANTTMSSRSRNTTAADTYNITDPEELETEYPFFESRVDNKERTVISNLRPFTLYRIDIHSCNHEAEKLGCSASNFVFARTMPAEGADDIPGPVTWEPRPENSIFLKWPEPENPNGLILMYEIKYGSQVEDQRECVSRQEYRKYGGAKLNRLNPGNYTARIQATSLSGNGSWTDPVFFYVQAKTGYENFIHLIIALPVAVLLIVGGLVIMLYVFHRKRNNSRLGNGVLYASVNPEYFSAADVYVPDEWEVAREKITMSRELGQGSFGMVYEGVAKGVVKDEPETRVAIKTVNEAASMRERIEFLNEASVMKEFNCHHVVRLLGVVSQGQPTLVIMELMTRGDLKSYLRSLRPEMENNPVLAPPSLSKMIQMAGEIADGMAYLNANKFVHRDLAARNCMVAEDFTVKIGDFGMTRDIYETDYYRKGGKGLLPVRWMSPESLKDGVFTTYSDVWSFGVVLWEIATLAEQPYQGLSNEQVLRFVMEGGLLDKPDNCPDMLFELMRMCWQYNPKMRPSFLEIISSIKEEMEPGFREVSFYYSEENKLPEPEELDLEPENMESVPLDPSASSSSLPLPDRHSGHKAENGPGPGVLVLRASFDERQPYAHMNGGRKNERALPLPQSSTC

[9] = biological target: Insulin-like growth factor 1 receptor (Homo sapiens) (UniProt P08069); details: at 10 µM
[10] = biological target: T3, Inhibitor of nuclear factor kappa-B kinase subunit alpha (Homo sapiens) (UniProt O15111); details: at 1 µM
T3 sequence (whole entry): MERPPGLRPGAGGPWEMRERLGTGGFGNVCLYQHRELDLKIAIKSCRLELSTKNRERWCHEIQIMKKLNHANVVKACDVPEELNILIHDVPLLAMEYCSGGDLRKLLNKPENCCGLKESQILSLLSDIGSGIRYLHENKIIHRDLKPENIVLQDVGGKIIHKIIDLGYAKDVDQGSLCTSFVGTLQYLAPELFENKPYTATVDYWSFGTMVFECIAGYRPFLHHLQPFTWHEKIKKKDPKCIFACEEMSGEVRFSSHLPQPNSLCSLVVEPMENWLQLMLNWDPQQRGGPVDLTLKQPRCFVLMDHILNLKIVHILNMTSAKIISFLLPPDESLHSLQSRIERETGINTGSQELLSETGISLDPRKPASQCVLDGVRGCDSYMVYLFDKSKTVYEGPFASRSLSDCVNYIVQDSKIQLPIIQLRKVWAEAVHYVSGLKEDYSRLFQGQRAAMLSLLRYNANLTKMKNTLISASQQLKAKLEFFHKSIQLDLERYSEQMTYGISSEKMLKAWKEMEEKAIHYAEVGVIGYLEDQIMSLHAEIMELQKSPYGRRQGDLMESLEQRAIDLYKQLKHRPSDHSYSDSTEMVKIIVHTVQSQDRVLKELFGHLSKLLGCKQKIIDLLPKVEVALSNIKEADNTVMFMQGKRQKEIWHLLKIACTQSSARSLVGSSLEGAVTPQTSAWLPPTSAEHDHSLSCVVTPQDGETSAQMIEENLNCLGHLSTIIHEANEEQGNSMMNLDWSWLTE

[11] = biological target: T4, Inhibitor of nuclear factor kappa-B kinase subunit beta (Homo sapiens) (UniProt O14920); details: at 1 µM
T4 sequence (whole entry): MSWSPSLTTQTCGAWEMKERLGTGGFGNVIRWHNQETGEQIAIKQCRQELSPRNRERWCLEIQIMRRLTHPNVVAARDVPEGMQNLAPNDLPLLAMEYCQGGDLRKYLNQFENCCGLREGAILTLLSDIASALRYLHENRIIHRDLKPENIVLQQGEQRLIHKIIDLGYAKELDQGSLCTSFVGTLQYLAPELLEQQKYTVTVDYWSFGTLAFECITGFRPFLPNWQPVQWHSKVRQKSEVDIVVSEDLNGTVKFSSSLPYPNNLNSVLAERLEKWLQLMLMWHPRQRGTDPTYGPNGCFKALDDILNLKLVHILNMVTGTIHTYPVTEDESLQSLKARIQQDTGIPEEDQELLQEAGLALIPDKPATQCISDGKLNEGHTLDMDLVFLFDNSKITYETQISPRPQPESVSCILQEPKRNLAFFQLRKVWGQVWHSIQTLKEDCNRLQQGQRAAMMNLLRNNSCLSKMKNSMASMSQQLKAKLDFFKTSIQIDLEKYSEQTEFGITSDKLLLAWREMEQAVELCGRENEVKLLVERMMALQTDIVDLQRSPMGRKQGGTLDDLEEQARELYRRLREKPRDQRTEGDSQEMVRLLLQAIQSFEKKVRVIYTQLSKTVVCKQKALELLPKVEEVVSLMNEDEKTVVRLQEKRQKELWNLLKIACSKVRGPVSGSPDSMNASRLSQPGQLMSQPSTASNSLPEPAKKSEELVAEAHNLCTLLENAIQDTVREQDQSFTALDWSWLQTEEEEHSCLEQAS

[12] = biological target: T4, Inhibitor of nuclear factor kappa-B kinase subunit beta (Homo sapiens); details: at 10 µM
[13] = biological target: Insulin receptor (Homo sapiens) (UniProt P06213); details: at 1 µM
Sequence of Insulin receptor (Homo sapiens) (P06213 28-758 limits assumed): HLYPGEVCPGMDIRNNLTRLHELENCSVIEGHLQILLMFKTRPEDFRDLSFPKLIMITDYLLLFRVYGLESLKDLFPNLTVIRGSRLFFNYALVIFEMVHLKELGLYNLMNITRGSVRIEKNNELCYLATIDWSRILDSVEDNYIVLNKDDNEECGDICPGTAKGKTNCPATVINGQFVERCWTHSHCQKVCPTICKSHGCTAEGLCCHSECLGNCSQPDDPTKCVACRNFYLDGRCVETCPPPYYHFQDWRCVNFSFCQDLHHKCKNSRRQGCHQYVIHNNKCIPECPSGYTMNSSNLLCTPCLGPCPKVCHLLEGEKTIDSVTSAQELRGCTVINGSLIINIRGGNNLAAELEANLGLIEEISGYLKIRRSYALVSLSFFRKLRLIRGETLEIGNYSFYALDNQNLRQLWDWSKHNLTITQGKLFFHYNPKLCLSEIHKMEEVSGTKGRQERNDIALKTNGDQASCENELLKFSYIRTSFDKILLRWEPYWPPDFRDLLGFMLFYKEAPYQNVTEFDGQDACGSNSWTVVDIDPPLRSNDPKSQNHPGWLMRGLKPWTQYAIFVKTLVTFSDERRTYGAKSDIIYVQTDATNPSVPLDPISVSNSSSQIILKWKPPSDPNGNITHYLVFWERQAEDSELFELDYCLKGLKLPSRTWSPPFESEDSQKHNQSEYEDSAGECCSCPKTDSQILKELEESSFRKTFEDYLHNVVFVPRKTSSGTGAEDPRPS
Sequence of Insulin receptor (Homo sapiens) (P06213 763-1382 limits assumed): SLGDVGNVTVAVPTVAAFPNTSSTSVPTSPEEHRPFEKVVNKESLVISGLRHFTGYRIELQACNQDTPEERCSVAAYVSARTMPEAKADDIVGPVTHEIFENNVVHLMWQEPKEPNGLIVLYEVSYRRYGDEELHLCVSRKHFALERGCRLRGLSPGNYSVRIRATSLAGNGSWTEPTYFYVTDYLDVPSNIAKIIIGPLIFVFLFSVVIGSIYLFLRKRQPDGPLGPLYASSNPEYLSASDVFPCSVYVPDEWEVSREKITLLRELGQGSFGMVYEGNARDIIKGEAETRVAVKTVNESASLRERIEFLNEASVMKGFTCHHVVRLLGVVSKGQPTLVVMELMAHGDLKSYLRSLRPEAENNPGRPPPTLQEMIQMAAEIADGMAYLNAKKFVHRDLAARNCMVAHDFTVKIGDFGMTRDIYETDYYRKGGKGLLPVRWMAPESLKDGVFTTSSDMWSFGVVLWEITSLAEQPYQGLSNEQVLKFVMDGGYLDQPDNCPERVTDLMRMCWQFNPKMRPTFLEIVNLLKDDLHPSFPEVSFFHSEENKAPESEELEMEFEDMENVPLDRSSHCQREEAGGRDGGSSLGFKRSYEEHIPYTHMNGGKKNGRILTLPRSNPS

[14] = biological target: Insulin receptor (Homo sapiens) (UniProt P06213); details: at 10 µM
[15] = biological target: Insulin receptor (Homo sapiens) (UniProt P06213); details: at 1 µM; remark: listed apart in the source
[16] = biological target: Insulin receptor (Homo sapiens) (UniProt P06213); details: at 10 µM; remark: listed apart in the source
[17] = biological target: T5, Interleukin-1 receptor-associated kinase 4 (Homo sapiens) (UniProt Q9NWZ3); details: at 10 µM
T5 sequence (whole entry): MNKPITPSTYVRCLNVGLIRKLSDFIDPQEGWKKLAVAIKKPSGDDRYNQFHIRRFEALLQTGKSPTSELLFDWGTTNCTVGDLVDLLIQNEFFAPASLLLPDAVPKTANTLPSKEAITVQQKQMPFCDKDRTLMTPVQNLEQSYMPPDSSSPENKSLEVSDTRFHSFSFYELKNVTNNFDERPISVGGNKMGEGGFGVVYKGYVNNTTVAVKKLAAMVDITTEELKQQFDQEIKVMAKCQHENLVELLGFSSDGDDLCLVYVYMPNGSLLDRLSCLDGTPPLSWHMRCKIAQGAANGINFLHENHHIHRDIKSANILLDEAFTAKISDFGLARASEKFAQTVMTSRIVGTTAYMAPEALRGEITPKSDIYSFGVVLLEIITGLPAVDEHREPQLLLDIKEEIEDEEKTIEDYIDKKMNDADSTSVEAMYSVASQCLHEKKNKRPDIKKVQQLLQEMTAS

[18] = biological target: T6, Tyrosine-protein kinase ITK/TSK (Homo sapiens) (UniProt Q08881); details: at 1 µM
T6 sequence (whole entry): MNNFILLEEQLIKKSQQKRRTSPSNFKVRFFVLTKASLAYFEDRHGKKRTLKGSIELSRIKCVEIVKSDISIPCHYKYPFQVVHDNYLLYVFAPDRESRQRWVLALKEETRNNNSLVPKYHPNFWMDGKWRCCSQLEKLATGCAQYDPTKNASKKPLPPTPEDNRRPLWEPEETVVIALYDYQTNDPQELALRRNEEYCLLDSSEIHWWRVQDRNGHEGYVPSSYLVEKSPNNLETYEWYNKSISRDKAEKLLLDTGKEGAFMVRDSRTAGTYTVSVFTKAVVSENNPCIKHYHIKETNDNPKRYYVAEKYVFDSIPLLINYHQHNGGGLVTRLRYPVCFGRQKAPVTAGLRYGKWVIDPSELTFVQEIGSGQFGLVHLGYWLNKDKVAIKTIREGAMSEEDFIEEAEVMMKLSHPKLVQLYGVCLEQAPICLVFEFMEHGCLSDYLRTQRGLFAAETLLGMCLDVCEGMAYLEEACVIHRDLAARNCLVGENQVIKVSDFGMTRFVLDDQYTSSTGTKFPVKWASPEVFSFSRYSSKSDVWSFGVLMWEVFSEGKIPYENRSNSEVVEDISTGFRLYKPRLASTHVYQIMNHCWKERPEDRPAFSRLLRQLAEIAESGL

[19] = biological target: T3, Inhibitor of nuclear factor kappa-B kinase subunit alpha (Homo sapiens); details: at 10 µM
[20] = biological target: T5, Interleukin-1 receptor-associated kinase 4 (Homo sapiens); details: at 1 µM

Compound | residual activity [1] | residual activity [2] | residual activity [3] | residual activity [4] | residual activity [5] | residual activity [6] | residual activity [7] | residual activity [8] | residual activity [9] | residual activity [10] | residual activity [11] | residual activity [12] | residual activity [13] | residual activity [14] | residual activity [15] | residual activity [16] | residual activity [17] | residual activity [18] | residual activity [19] | residual activity [20]
CC(C)N(CCC(=O)c1ccc2ccccc2c1)Cc1ccccc1 | 51% | 76% | 74% | 83% | 77% | 131% | 82% |  |  |  |  |  |  |  |  |  |  |  |  | 
Nc1ncnc2[nH]nc(Nc3ccc(F)cc3)c12 | 58% | 107% | 74% | 93% | 101% | 124% | 106% | 109% | 112% | 105% | 115% | 108% | 141% | 103% | 97% | 90% | 58% | 103% |  | 
O=C(O)/C=C/c1cc(Br)c(Br)c(Br)c1Br | 58% | 101% | 97% | 101% | 68% |  |  |  |  | 98% | 105% | 65% | 144% | 141% | 100% | 90% | 94% |  | 35% | 
CCCCc1c(-c2ccc(OC)cc2)[nH]c2nccnc12 | 59% | 84% | 73% | 62% | 81% | 100% | 88% | 61% | 51% | 87% | 109% | 101% |  |  | 66% | 75% | 65% | 82% | 87% | 79%
COc1ccc(Cl)cc1NC(=O)Nc1cc(C)nc2ccccc12 | 69% | 86% | 94% | 96% | 100% |  |  |  |  |  |  |  |  |  |  |  |  |  |  | 
O=C1C(Cl)=C(N2C(=O)CCC2=O)C(=O)c2ccccc21 | 60% | 100% | 90% | 85% |  |  |  | 90% | 101% |  | 116% | 92% | 100% | 87% | 89% | 93% | 83% |  |  | 75%
O=C(c1cc2cc(O)ccc2[nH]1)c1cc2cc(O)ccc2[nH]1 | 2% | 79% | 80% | 65% | 23% |  | 55% |  |  | 109% | 70% | 34% |  |  |  |  | 20% | 64% | 77% | 50%
O=C(NC(NC(=S)Nc1ccc(F)c([N+](=O)[O-])c1)C(Cl)(Cl)Cl)C(c1ccccc1)c1ccccc1 (stereo not given) | 74% | 98% | 87% |  |  | 126% |  | 85% | 85% | 90% |  |  |  | 96% | 98% | 93% |  |  | 100% | 
Nc1nc(Nc2ccc(S(N)(=O)=O)cc2)nn1C(=O)c1c(F)cccc1F | 19% | 105% | 62% |  | 43% | 112% | 57% |  | 63% |  |  | 69% |  |  |  |  | 37% |  |  | 96%
Cn1c2ccccc2c2c3c(c4c5ccccc5n(CCC#N)c4c21)CNC3=O | 9% | 69% | 63% | 47% | 44% | 69% | 53% |  |  | 48% | 72% | 63% |  |  |  |  | 4% | 4% | 19% | -1%
O=c1cc(N2CCOCC2)oc2c1ccc1ccccc12 | 71% | 89% | 88% | 83% | 88% |  | 98% |  |  |  | 96% | 94% | 108% | 91% | 103% | 97% | 88% | 96% |  | 96%
CC(C)[C@H](CO)Nc1nc(Nc2cc(N)cc(Cl)c2)c2ncn(C(C)C)c2n1 | 43% | 98% | 91% | 94% | 49% |  |  | 75% | 17% |  |  | 88% | 90% | 50% | 55% | 6% | 7% |  |  | 39%
Cn1sc(=O)n(Cc2ccccc2)c1=O | 55% | 77% | 72% |  |  |  |  |  |  | 91% |  |  | 93% | 82% | 96% | 93% | 76% | 97% | 93% | 74%
